Assay outcomes: PubChem BioAssay, National Center for Advancing Translational Sciences (NCATS)
GLA inh pH 4.5 – alpha-galactosidase A (human) inhibition, pH 4.5; P06280; purified enzyme, 4-MU-alpha-Gal fluorescence, pH 4.5; activity change, negative = inhibition, % at 105 µM; 230,000 tested, under 10 active; AID 1467
Target sequence (P06280 whole entry, looked up): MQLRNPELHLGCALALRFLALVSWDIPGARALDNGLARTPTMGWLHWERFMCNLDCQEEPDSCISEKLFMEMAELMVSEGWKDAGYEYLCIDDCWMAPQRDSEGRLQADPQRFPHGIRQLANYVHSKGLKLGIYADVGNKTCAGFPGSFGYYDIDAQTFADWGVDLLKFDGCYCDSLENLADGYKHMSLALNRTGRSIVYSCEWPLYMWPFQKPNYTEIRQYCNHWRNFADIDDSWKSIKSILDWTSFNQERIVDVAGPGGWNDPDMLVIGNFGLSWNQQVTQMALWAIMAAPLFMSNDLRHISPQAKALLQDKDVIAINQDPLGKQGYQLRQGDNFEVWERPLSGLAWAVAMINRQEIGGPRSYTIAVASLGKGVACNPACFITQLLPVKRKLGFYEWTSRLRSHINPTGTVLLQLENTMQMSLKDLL
aGlu spleen mod – lysosomal alpha-glucosidase (human) modulation; P10253; human spleen homogenate, 4-MU-alpha-glucoside fluorescence; Potency, µM (titrated, usually from 79.9 µM), most hits filed as inhibitors; 0.006% of 240,000 active; AID 2112
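Enzyme source: human spleen homogenate, 1 ug/well. Buffer 50 mM citric acid/K phosphate pH 5.0, 0.01% Tween-20. 4-MU-alpha-glucoside 1 mM; 37 C x 40 min; NaOH/glycine stop; fluorescence.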
aGal spleen mod – inhibits or activates alpha-galactosidase in human spleen homogenate; P06280; human spleen homogenate, 4MU-alpha-Gal fluorescence, 40 min; Potency, µM (doses to about 80 µM), most hits filed as inhibitors; 0.008% of 240,000 active
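Human spleen homogenate (1 ug) as enzyme source, 4-methylumbelliferyl-alpha-D-galactopyranoside 1 mM final, citrate/phosphate pH 5.0 with 0.01% Tween-20. Compounds 40 min at 37C, NaOH/glycine stop; fluorescence Ex 365/Em 440, Hill-fit AC50.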
GAA inhib – inhibitors of human lysosomal alpha-glucosidase | AID 1466 | purified human GAA, 4-MU-alpha-glucoside fluorescence | Potency, µM (highest dose often 76.9 µM), actives largely listed as inhibitors | 0.005% of 200,000 active | P10253
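Enzyme (4 nM final) mixed with compound (up to 77 uM), then 4-MU-alpha-D-pyranoside (400 uM final) added; 20 min at room temperature, pH 5.0. Reaction stopped at pH 10, fluorescence read, AC50 derived by Hill fit.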
GAA glycogen mod – alters human alpha-glucosidase cleavage of glycogen; P10253; recombinant GAA, glycogen substrate, Amplex Red glucose oxidase fluorescence; Potency, µM (series often up to 76.4 µM), hits mostly inhibitors; 0.38% of 300,000 active; AID 2100;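 note: the screen sought inhibitors and activators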
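Natural-substrate format: glycogen cleavage by 4 nM human enzyme, glucose read by Amplex Red coupling (Ex 573, Em 610 nm). Normalized to enzyme and no-enzyme controls.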
Each line names hits and unclear results; the compound was inactive in the other large screens. The sample as a whole holds a higher share of hits than the screen did. Calls come from the whole dose curve; as a rule, active = well fitted curve in the direction sought with a large enough effect; inconclusive = small, poorly fitted or top-dose-only effect, or another doubt; inactive = no such curve, though single readings can be large; an effect the other way counts as inactive or inconclusive.

Cc1cc(SCC(=O)c2ccc(O)c(O)c2)nc2ccccc12	GAA glycogen mod 4.43µM
CC1(C)CC(O)C(C)(C)N1O (centres undefined)	GAA glycogen mod 16µM
CCOc1ccc(-c2nc(SCC(=O)c3ccccc3)n[nH]2)cc1	none (no result: GLA inh pH 4.5, aGlu spleen mod, aGal spleen mod, GAA inhib)
O=C1c2cc(O)cc(O)c2OC[C@@H]1c1ccc(O)c(O)c1	none (no result: GLA inh pH 4.5, GAA inhib, GAA glycogen mod)
NC(C(=O)O)c1cc(O)cc(O)c1 (centres undefined)	none (no result: GLA inh pH 4.5, GAA inhib, GAA glycogen mod)
COc1cc(C(=O)OCCC(C)C)cc(OC)c1O	GAA glycogen mod 11.2µM
CCOc1cc(/C=C2\SC(=O)N=C2N)ccc1O	none
COc1ccc(C)cc1NC(=O)C1CCCN(S(=O)(=O)c2ccc3[nH]c(=O)ccc3c2)C1 (centres undefined)	none (no result: GLA inh pH 4.5, aGlu spleen mod, aGal spleen mod, GAA inhib)
COc1cc(/C=N/NC(=O)c2cccs2)ccc1O	GAA glycogen mod inconclusive (no result: GAA inhib)
C[C@H](NC(=O)Cc1cc(F)cc(F)c1)C(=O)N[C@@H](C(=O)OC(C)(C)C)c1ccccc1	none (no result: GLA inh pH 4.5, GAA inhib, GAA glycogen mod)
O=c1c(O)c(-c2ccc(O[C@@H]3O[C@H](CO)[C@@H](O)[C@H](O)[C@H]3O)c(O)c2)oc2cc(O)cc(O)c12	aGlu spleen mod inconclusive (no result: GLA inh pH 4.5, GAA inhib, GAA glycogen mod)
CC[C@H](NC(=O)[C@H](CCC(=O)O)NC(=O)[C@H](CCC(=O)O)NC(=O)[C@H](CC(=O)O[S+](=O)([O-])c1cccc2c(NCCN)cccc12)NC(=O)[C@H](CCC(=O)O)NC(=O)[C@H](CC(=O)O)NC(C)=O)C(=O)ON[C@@H](C)C(=O)N[C@@H](CO)C(=O)N[C@@H](CCCCNC(=O)c1ccc(N=Nc2ccc(N(C)C)cc2)cc1)C(N)=O	none (no result: GLA inh pH 4.5, GAA inhib, GAA glycogen mod)
COc1ccc(C2=Nc3ccccc3OC2)cc1	GLA inh pH 4.5 inconclusive, GAA glycogen mod 25.1µM
C/C=C\C1=CCCC1Nc1ncnc2ccc(-c3c(C)noc3C)cc12 (centres undefined)	none (no result: GLA inh pH 4.5, GAA inhib, GAA glycogen mod)
Oc1ccc(C2Nc3cccc4cccc(c34)N2)c(O)c1	GAA glycogen mod 19.8µM
CC1=C(/C=C/C(C)=C/C=C/C(C)=C\CO)C(C)(C)CCC1	none (no result: GLA inh pH 4.5, GAA inhib, GAA glycogen mod)
NC(=O)c1ccc(N2CCN(c3ccc(O)cc3)CC2)c([N+](=O)[O-])c1	GAA glycogen mod 5µM
Oc1ccc(Nc2nc3ccccc3nc2Nc2ccc(O)cc2)cc1	GAA glycogen mod 19.8µM
CCOC(=O)CSc1nnc(-c2cc(OC)c(OC)c(OC)c2)o1	none
CCOc1cc(/C=C2\SC(N)=NC2=O)ccc1O	GAA glycogen mod 10µM (no result: GLA inh pH 4.5, aGlu spleen mod, aGal spleen mod, GAA inhib)
NCCCCCCCCCCNCCCN	none (no result: GLA inh pH 4.5, GAA inhib, GAA glycogen mod)
CN1/C(=N\O)c2cccc3cccc1c23	GAA glycogen mod 35.2µM
Oc1ccc(/C=N/Nc2ccc(C(F)(F)F)cn2)cc1	GAA glycogen mod 22µM
CC1OC(Oc2c(-c3cc(O)c(O)c(O)c3)oc3cc(O)cc(O)c3c2=O)C(O)C(O)C1O (centres undefined)	GAA glycogen mod inconclusive (no result: GAA inhib)
CCOc1cc(/C=N/Nc2nnc(C)n2N)ccc1O	GAA glycogen mod 11.1µM (no result: GLA inh pH 4.5, aGlu spleen mod, aGal spleen mod, GAA inhib)
CC(=O)c1ccc(NC(=O)COc2ccccc2-c2nc(C(C)C)no2)cc1	none (no result: GLA inh pH 4.5, aGlu spleen mod, aGal spleen mod, GAA inhib)
CSCC[C@H](N)C(=O)N[C@@H](CCC(=O)O)C(=O)N[C@H](C(=O)NCC(=O)N[C@@H](Cc1c[nH]c2ccccc12)C(=O)N[C@@H](Cc1ccc(O)cc1)C(=O)N[C@@H](CCCNC(=N)N)C(=O)N[C@@H](CO)C(=O)N1CCC[C@H]1C(=O)N[C@@H](Cc1ccccc1)C(=O)N[C@@H](CO)C(=O)N[C@@H](CCCNC(=N)N)C(=O)N[C@H](C(=O)N[C@H](C(=O)N[C@@H](Cc1cnc[nH]1)C(=O)N[C@@H](CC(C)C)C(=O)N[C@@H](Cc1ccc(O)cc1)C(=O)N[C@@H](CCCNC(=N)N)C(=O)N[C@@H](CC(N)=O)C(=O)NCC(=O)N[C@@H](CCCCN)C(=O)O)C(C)C)C(C)C)C(C)C	none (no result: GLA inh pH 4.5, GAA inhib, GAA glycogen mod)
O=C1NN(c2ccccc2)C(=O)/C1=C\c1cccc(OC(=O)c2cccs2)c1	GAA glycogen mod 20µM
COc1ccc(O[C@H]2C=C[C@@H](c3ccccc3)O[C@H]2COC(=O)CC/C(C)=N/O[C@@H]2O[C@H](COC(C)=O)[C@H](OC(C)=O)[C@H](OC(C)=O)[C@H]2OC(C)=O)cc1	none (no result: GLA inh pH 4.5, GAA inhib, GAA glycogen mod)
O=C(CSc1n[nH]c(-c2ccccc2)n1)c1ccc(O)c(O)c1	GAA glycogen mod 10µM
C/C(=N\N1CCN(C2c3ccccc3-c3ccccc32)CC1)c1ccncc1	GAA inhib inconclusive, GAA glycogen mod 28.2µM
Cc1nc2ccccc2nc1N/N=C/c1ccc(O)cc1	GAA glycogen mod 25.1µM (no result: GAA inhib)
CC(N)(C(=O)O)c1ccc(S(=O)(=O)O)cc1 (centres undefined)	none (no result: GLA inh pH 4.5, GAA inhib, GAA glycogen mod)
O=[N+]([O-])c1cc(Cl)ccc1N1CCN(c2ccccc2O)CC1	GAA glycogen mod 8.8µM
c1ccc(C(OC2CCCN(CCc3ccc4c(c3)OCO4)C2)c2ccccc2)cc1 (centres undefined)	none (no result: GLA inh pH 4.5, GAA inhib, GAA glycogen mod)
COc1cc(/C=N/Nc2nncn2/N=C/c2ccc(O)c(OC)c2)ccc1O	GAA glycogen mod 10µM
Cc1cc(SCC(=O)c2ccc3c(c2)OCO3)nc2ccccc12	GAA inhib inconclusive
COc1cc2c(cc1CC=C(C)C)C(=O)C[C@@H](c1ccc(O)cc1)O2	none (no result: GLA inh pH 4.5, GAA inhib, GAA glycogen mod)
COc1ccc(O)c(/C=N/c2sc(C)c(C)c2C#N)c1	GAA glycogen mod 14µM
Cc1ccc(N=C2CSC(=O)N2)cc1	none
CC(=O)OCOC(=O)CNc1ccccc1OCCOc1ccccc1NCC(=O)OCOC(C)=O	none (no result: GLA inh pH 4.5, GAA inhib, GAA glycogen mod)
O=C(NN=C1C2CC3CC(C2)CC1C3)c1cc(Cl)ccc1O	GAA glycogen mod 12.6µM
CO[C@]1(NC(=O)Cc2cccs2)C(=O)N2C(C(=O)O)=C(COC(N)=O)CS[C@H]21	none (no result: GAA inhib, GAA glycogen mod)
Cc1cc(O)c(C(C)C)cc1N=C1CSC(=O)N1	GAA glycogen mod 18µM
COC(=O)[C@H](CC(C)C)NC(=O)c1ccc(NC[C@@H](N)CS)cc1-c1cccc2ccccc12	none (no result: GLA inh pH 4.5, GAA inhib, GAA glycogen mod)
COC1=CC(=O)C(O)=C/C1=C\C=C\c1ccccc1	none (no result: GAA inhib, GAA glycogen mod)
CC(C)CO/N=C1/C[C@@H](O)[C@@H](O)[C@@H]2[C@@H]3C(=O)N(c4cccc(Oc5ccccc5)c4)C(=O)[C@H]3CC[C@@H]12	none (no result: GLA inh pH 4.5, GAA inhib, GAA glycogen mod)
CN1CCc2ccc3c4c2[C@]1(C)Cc1cccc(c1-4)OCO3	none (no result: GLA inh pH 4.5, GAA inhib, GAA glycogen mod)
CCOc1cc(/C=C/c2cc(C(F)(F)F)[nH]c(=O)n2)ccc1O	GAA glycogen mod 7.88µM
COc1ccc(N=Cc2sc(O)c3ccccc23)cc1	GAA glycogen mod 20µM
